# Only a selection was taken, and hits are over-represented in it overall.
# ROC1-CUL1 inh = human ROC1-CUL1 E3 ligase inhibition; P62877+Q13616; in vitro K48 di-Ub FRET, acceptor:donor ratio, 45 min; inhibition, % at 10 µM; 140,000 compounds, 0.6% hits; AID 1347404; in the data active = inhibition above about 25%
# * = called active by the depositor.
SMILES,ROC1-CUL1 inh
Cc1cccc(N2C(=O)/C(=C/c3cccn3-c3cccc(C(F)(F)F)c3)C(=O)NC2=S)c1C,53*
COc1cc(NC(=O)c2ccc3c(c2)C(=O)N(Cc2cccnc2)C3=O)c(C(=O)O)cc1OC,4
CCOC(=O)c1c(-c2ccc(C)c(C)c2)csc1NC(=O)CSc1nnnn1-c1ccccc1,0
CC(=O)C(C(C)=O)C1=C(Cl)C(=O)C(=O)c2c(C(=O)c3ccc(C)cc3)coc21,79*
Cc1oc(-c2ccc(Cl)cc2)nc1CN(CCO)CCO,-6
N#CC1C(=N)C(C#N)(C#N)[C@H](c2ccc(F)c(F)c2)[C@H]2CCCC=C12 (stereo partly specified),7
O=C(Nc1ccc2nc(SCC(=O)N3CCOCC3)sc2c1)c1cccc(Br)c1,27*
Cc1ccc2occ(/C=N\NC(=O)COc3ccccc3-c3ccnn3-c3ccccc3)c(=O)c2c1,3
Cn1c(=O)cnn(-c2cc(OC3CCOC3)c(Cl)cc2F)c1=O (stereo unspecified),1
Cc1ccc(CS(=O)(=O)N2CCc3ccccc3C2)cc1,0
O=C(NCc1ccco1)c1nn2c(C(F)(F)F)cc(-c3cc(Br)cs3)nc2c1Br,-12
COc1ccc(-c2csc(N=CC3C(=O)OC(C)(C)OC3=O)n2)cc1,1
NS(=O)(=O)c1ccc(-c2ccc(/C=C3/C(=O)NN(c4cccc(F)c4)C3=O)o2)cc1,44*
CC(C)CCCC(C)C1CCC2[C@@H](C(=O)O)C([C@@]3(C)CCC=CC3=O)CC[C@]12C (stereo partly specified),97*
Cc1ccc2c(c1)nnn2S(=O)(=O)c1ccc([N+](=O)[O-])cc1,-5
COc1ccc(N2C(=O)/C(=C/c3cc(C)n(-c4ccc(Cl)c(C(=O)O)c4)c3C)C(=O)NC2=S)c(OC)c1,79*
Oc1ccc(-c2cnc3ccccc3n2)cc1O,84*
CCn1c(SCC(=O)Nc2ncc(C)s2)nnc1C(C)NC(=O)c1ccc(C)cc1 (stereo unspecified),-4
CCc1cc(C(=O)NCc2cc(NS(=O)(=O)c3ccc(F)cc3)cc(C(=O)OC)c2)n(C)n1,-9
Cc1cc(C)cc(NC(=O)c2sc3nc(-c4cc5ccccc5oc4=O)[nH]c(=O)c3c2C)c1,5
O=C1Cc2ccccc2Cc2ccc(Cl)cc21,24
O=C1NC(=S)N(c2cccc(Cl)c2Cl)C(=O)/C1=C/c1ccc(N2CCOCC2)cc1,29*
CC1=C(C#N)c2nc(N)c(C#N)c(C)c2/C1=C\c1cccc(F)c1,-4
CN=C1CC=CC=C(C(=O)/C=C/c2cccc(C#N)c2)C1=O,49*
c1ccc(-c2nnc(-c3ccccc3)c(NCc3ccco3)n2)cc1,-5
SMILES,ROC1-CUL1 inh
Cc1c(N=Cc2cc3c(cc2[N+](=O)[O-])OCO3)cccc1[N+](=O)[O-],91*
CCOC(=O)c1ccc(NN2C(=O)c3ccc(Br)cc3C2=O)c([N+](=O)[O-])c1,-4
COc1ccc(/C=N/NC(=O)CSc2nc3scc(-c4ccc(C)cc4)c3c(=O)n2-c2ccccc2)cc1,-12
O=C1CCC(CCC(=O)N2CCCC2c2ccc(F)cc2)(Cc2ccc3ccccc3c2)N1 (stereo unspecified),-7
Cc1ccc(/C=C2\SC(=Nc3ccc(C)c(C)c3)NC2=O)o1,-5
Cn1c(SCC(=O)NC(c2ccccc2)c2ccccc2)nnc1-c1ccc(NC(=O)c2ccc(F)cc2)cc1,9
COc1ccc(NS(=O)(=O)c2ccc3c(c2)[C@H]2C=CC[C@H]2[C@@H](c2ccc(C(=O)O)cc2)N3)cc1,97*
COc1ccc(CC2(CCC(=O)N3CCCCC3C)CCC(=O)N2)c(F)c1 (stereo unspecified),1
N#Cc1c(-c2ccccc2)c(-c2ccccc2)nn(CC(=O)NNC(=S)Nc2ccc(Cl)cc2)c1=O,-4
Cc1[nH]nc2c1C(c1cc(Cl)ccc1OCc1cccc(F)c1)C(C#N)C(=N)O2 (stereo unspecified),2
O=C1C(=O)c2ccccc2/C1=C\c1cccs1,6
Cc1ccccc1N1C(=O)/C(=C/c2cc(Cl)cc(Cl)c2O)C(=O)NC1=S,7
CCC1c2c(ccc3ccccc23)OC(=O)C1C(=O)Nc1ccc(C)cc1 (stereo unspecified),-6
C=CCN1C(=O)/C(=C\c2cccc(OCc3ccc(F)cc3)c2)C(=O)NC1=S,1
Cc1ccc(C(=O)Nc2ccc(F)cc2)cc1S(=O)(=O)N1CCOCC1,-4
COc1ccc2nc(SCCO)nc(C)c2c1,-3
COC(=O)c1ccc(-n2c(C)ccc2C)cc1,1
CCSc1nc2sc(C)c(C)c2c(=O)[nH]1,-7
CCSc1ncc(CNCc2cccnc2N2CCOCC2)cn1,1
Cc1ccccc1C(c1ccccc1)C1NCCc2cc(O)c(O)cc21 (stereo unspecified),-4
COC(=O)C1CCN(C(=O)c2cn(Cc3ccc(F)cc3Cl)nn2)CC1,-5
Cc1cccc(NC(=O)c2sc3nc(-c4cc5ccc(O)cc5oc4=O)[nH]c(=O)c3c2C)c1,63*
COc1ccc(NS(=O)(=O)c2ccc(NC(=O)Nc3cccc4ccccc34)cc2)cc1,2
CC(=O)c1cccc(NC(=O)/C=C/c2ccc(Br)cc2)c1,5
O=C(NCc1ccccn1)C1CC1c1ccccc1 (stereo unspecified),-3
SMILES,ROC1-CUL1 inh
c1ccc(C2=NC(c3ccccc3)N=C2c2ccccc2)cc1,3
CO[C@H]1[C@H](NC(=O)COc2ccccc2)c2ccccc2C12CCN(C(=O)c1ccsc1)CC2,5
CCOc1ccc(N2C(=O)CC(N(Cc3ccco3)C(=O)Nc3ccc(Cl)c(Cl)c3)C2=O)cc1 (stereo unspecified),5
N#CC(CC1=Nc2ccccc2C1=O)C(N)=NCCc1ccccc1 (stereo unspecified),-3
Cc1cc(C)cc(N2C(=O)/C(=C/c3cn(CC(=O)N4CCC(C)CC4)c4ccccc34)C(=O)NC2=S)c1,-6
COC(=O)C1C(=N)OC2=C(C(=O)CCC2)C1c1cccnc1 (stereo unspecified),4
CC(C)(C)NC(=O)CSc1nnc2c(n1)-c1cccc3cccc-2c13,-2
Cc1ccc2nc(C)cc(C(=O)N3CCC4(CC3)CC4C(=O)NCC3(c4ccccc4)CCCC3)c2c1 (stereo unspecified),6
CC1(C)NC(=O)c2ccccc2O1,-2
CC(=O)Nn1c(=S)[nH]nc(C)c1=O,0
CCC(CC)NC(=O)C1CC(=O)N(c2ccc(NC(C)=O)cc2)C1 (stereo unspecified),4
O=C1Oc2ccccc2C(=O)C1C(c1cccc(O)c1)C1C(=O)Oc2ccccc2C1=O (stereo unspecified),13
O=C(CSc1ncn[nH]1)c1c[nH]c2ccccc12,1
COC1(O)C(=O)c2ccccc2C(=O)C1(O)OC (stereo unspecified),83*
O=C(O)c1cccnc1SCc1c(F)c(F)c(F)c(F)c1F,13
O=C1c2ccccc2CSc2c(O)cccc21,-2
N#CC1=CC2CCCC2=NC1=S (stereo unspecified),106*
O=C(C(c1ccccc1)c1ccccc1)N1CCOc2c(cc(-c3cccnc3)cc2OCCc2cccs2)C1,-13

# Screening data as filed in PubChem.
